In PubChem BioAssay (EPA / NIEHS) one finds outcome and AC50 data, which are given here for eight compounds.

Active and inactive are the calls of the source. Rule for the calls: active = hit-call score of the fitted dose curve at least 0.9, where 1 is the maximum; inactive = score below 0.9.

The nature of test [1]: ATG_CRE_CIS: Attagene CIS-FACTORIAL HepG2 Assay for human cAMP Responsive Element (CRE) binding protein 3 (AID 2282926). As to conditions: HepG2 CRE cis-reporter, Attagene multiplexed mRNA; actives raise or lower the signal. In a few lines:
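We dosed HepG2 cells bearing multiple cis-promoter reporter units for 24 h and measured reporter mRNA by RT-PCR with capillary electrophoresis detection. Bidirectional concentration-response fitting used DMSO as negative control.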

Test [2] concerns the target CCAAT/enhancer-binding protein beta (Homo sapiens) (UniProt P17676). As to the kind of experiment: ATG_C_EBP_CIS: Attagene CIS-FACTORIAL HepG2 Assay for human CCAAT/Enhancer Binding Protein (C/EBP) beta (AID 2282927). As to conditions: HepG2 Attagene cis-factorial transcription factor reporter; actives raise or lower the signal. Put shortly:
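Changes in reporter mRNA, rather than exogenous chimeric receptor activity, reflect native C/EBP signalling in transfected HepG2 cells dosed for 24 h; transcripts are detected by RT-PCR and capillary electrophoresis.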

Test [3] is described as follows: ATG_CMV_CIS: Attagene CIS-FACTORIAL HepG2 Assay for human CMV (Internal Marker) (AID 2282928).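 Note: endpoint acts as a background internal control marker rather than a target.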 As to conditions: HepG2 CMV promoter reporter, transcription factor profiling; actives raise or lower the signal. In a few lines: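 Endogenous transcription factor activity read in HepG2 via transfected cis-promoter reporter units. After 24 h dosing, reporter mRNA measured by RT-PCR/capillary electrophoresis; gain or loss of signal fit relative to DMSO.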

Test [4] can be described thus: ATG_DR4_LXR_CIS: Attagene CIS-FACTORIAL HepG2 Assay for human Liver X Receptor (LXR), DR4 submotif (AID 2282929). As to conditions: HepG2 Attagene DR4 cis-reporter, mRNA transcription; actives raise or lower the signal. Put shortly: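 HepG2, transient MRTU transfection, cis-element (DR4) promoter; 24 h compound exposure; total RNA → oligo(dT) RT → PCR → 6-FAM primer extension → HpaI cut → CE. Gain/loss vs DMSO, bidirectional fit.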

Test [5] in a line: ATG_AP_1_CIS: Attagene CIS-FACTORIAL HepG2 Assay for human Activator Protein 1 (AP-1) (AID 2282931). As to conditions: HepG2 Attagene cis-factorial AP-1 reporter mRNA; actives raise or lower the signal. In a few lines: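 Transient MRTU transfection of HepG2 → 24 h chemical treatment → RNA isolation, RT-PCR, 6-FAM labelling, HpaI digest → capillary electrophoresis. Fit: bidirectional, DMSO negative control.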

Test [6] can be described thus: ATG_AP_2_CIS: Attagene CIS-FACTORIAL HepG2 Assay for human Activator Protein 2 (AP-2) (AID 2282932). As to conditions: HepG2 AP-2 cis-reporter, Attagene transcription factor profiling; actives raise or lower the signal. Put shortly: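 Step one: transient transfection of HepG2 with reporter transcription units. Step two: 24 h chemical exposure. Step three: RNA extraction, RT-PCR, labelled fragment analysis by capillary electrophoresis; DMSO serves as baseline.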

A short description of test [7]: ATG_BRE_CIS: Attagene CIS-FACTORIAL HepG2 Assay for human Bone Morphogenetic Protein (BMP) Response Element (BRE) (AID 2282933). As to conditions: HepG2 BMP response element reporter, Attagene transcription factor profiling; actives raise or lower the signal. Put shortly:
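Fluorescence-labelled reporter cDNA fragments, separated by capillary electrophoresis, gave the signal for this component of a 52-readout multiplex. HepG2 cells were transfected, exposed to chemicals for 24 h, and compared with DMSO using bidirectional fitting.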

For test [8], the target named is Transcription factor E2F1 (Homo sapiens) (UniProt Q01094). The test can be described thus: ATG_E2F_CIS: Attagene CIS-FACTORIAL HepG2 Assay for human E2F Transcription Factor 1 (AID 2282935). As to conditions: HepG2 Attagene cis-reporter, E2F reporter RNA transcripts; actives raise or lower the signal. Put shortly:
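Total RNA from 24 h-treated, reporter-transfected HepG2 cells undergoes DNase I treatment, oligo(dT) reverse transcription, PCR and 6-FAM primer extension before capillary electrophoresis.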

Test [9] can be described thus: ATG_E_Box_CIS: Attagene CIS-FACTORIAL HepG2 Assay for human Enhancer Box (E-box) (AID 2282936). As to conditions: HepG2 E-box cis-reporter transcription, actives raise or lower the signal. In a few lines:
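DMSO served as negative control and baseline for bidirectional fitting. Human hepatoma HepG2 cells, transiently transfected with cis-reporter constructs, were dosed 24 h; reporter mRNA read by RT-PCR and capillary electrophoresis.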

Test [10] can be described thus: ATG_M_61_CIS: Attagene CIS-FACTORIAL HepG2 Assay for M61 Transcription Factor (Internal Marker) (AID 2282937). As to conditions: HepG2 Attagene CIS-FACTORIAL M61 internal marker reporter; actives raise or lower the signal. Put shortly:
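Human liver HepG2, transient MRTU transfection (cis promoter elements), 24 h compound. Total RNA → oligo(dT) RT → PCR → FAM label → HpaI → CE. Internal background marker; bidirectional fitting, DMSO = baseline.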

The nature of test [11]: ATG_EGR_CIS: Attagene CIS-FACTORIAL HepG2 Assay for human Early Growth Response 1 (EGR1) (AID 2282938). As to conditions: HepG2 Attagene CIS-FACTORIAL EGR reporter mRNA; actives raise or lower the signal. In a few lines: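 Transient transfection of human HepG2 with multiple cis-regulated reporter units, chemical exposure 24 h, total RNA isolated. Reverse transcription, PCR, fluorescent labelling and capillary electrophoresis quantify reporter transcripts; activity fitted bidirectionally against DMSO.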

A short description of test [12]: ATG_M_19_CIS: Attagene CIS-FACTORIAL HepG2 Assay for M19 Transcription Factor (Internal Marker) (AID 2282939). As to conditions: HepG2 Attagene CIS-FACTORIAL M19 internal marker reporter; actives raise or lower the signal. Put shortly:
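HepG2, MRTU transient transfection, 24 h dosing. Total RNA → RT-PCR → 6-FAM primer extension → HpaI digest → CE fluorescence. Bidirectional curve fit, DMSO negative control.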

Test [13] is described as follows: ATG_ERE_CIS: Attagene CIS-FACTORIAL HepG2 Assay for Estrogen Response Element (ERE) (AID 2282940). As to conditions: HepG2 ERE cis-reporter, Attagene RNA transcript; actives raise or lower the signal. In a few lines: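 After a 24 h chemical treatment, RNA from reporter-transfected HepG2 cells is reverse-transcribed, PCR-amplified and fluorescently labelled. Fragments separated by capillary electrophoresis give reporter signal; DMSO serves as negative control.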

The nature of test [14]: ATG_Ets_CIS: Attagene CIS-FACTORIAL HepG2 Assay for human Erythroblast Transformation Specific (ETS) (AID 2282941). As to conditions: HepG2 ETS cis-reporter transcription, actives raise or lower the signal. In a few lines: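 Steps: transfect HepG2 with multiple reporter units; treat compound 24 h; isolate RNA, DNase-treat, reverse-transcribe; PCR-amplify, label with 6-FAM, digest with HpaI; separate by capillary electrophoresis. Activity fitted both directions versus DMSO.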

For test [15], the target named is Hepatocyte nuclear factor 3-beta (Homo sapiens) (UniProt Q9Y261). The test can be described thus: ATG_FoxA2_CIS: Attagene CIS-FACTORIAL HepG2 Assay for human Forkhead box A2 (FOXA2) (AID 2282942). As to conditions: HepG2 cis-reporter transcription factor activity, 24 h; actives raise or lower the signal. Put shortly:
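Transient MRTU transfection of HepG2 liver cells; 24 h treatment; total RNA → oligo(dT) RT → PCR → FAM primer extension → HpaI cut → CE. Bidirectional fit vs DMSO.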

A short description of test [16]: ATG_FoxO_CIS: Attagene CIS-FACTORIAL HepG2 Assay for human Forkhead box O (FoxO) (AID 2282943). As to conditions: HepG2 Attagene cis-reporter, FoxO element, mRNA; actives raise or lower the signal. Put shortly:
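Human hepatoma HepG2 cells carry transiently introduced reporter transcription units controlled by cis promoter elements. Chemical treatment lasted 24 h, and mRNA signal was compared with DMSO.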

Test [17] in a line: ATG_GLI_CIS: Attagene CIS-FACTORIAL HepG2 Assay for human Zinc Finger Protein GLI1 (AID 2282945). As to conditions: HepG2, Attagene cis-factorial reporter mRNA, GLI element; actives raise or lower the signal. Put shortly:
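Bidirectional curve fits relative to DMSO, using reporter mRNA levels from RT-PCR plus capillary electrophoresis. Cells were HepG2 transiently carrying cis-regulated reporter constructs, harvested 24 h after dosing.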

In test [18] the target is Aryl hydrocarbon receptor (Homo sapiens) (UniProt P35869). The test can be described thus: ATG_Ahr_CIS: Attagene CIS-FACTORIAL HepG2 Assay for human Aryl Hydrocarbon Receptor (Ahr) (AID 2282930). As to conditions: HepG2 AhR cis-factorial reporter transcription; actives raise or lower the signal. Put shortly:
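HepG2, transient MRTU (cis) transfection, 24 h exposure. RNA → cDNA → PCR → 6-FAM primer extension → HpaI 2 h 37 C → CE. Fit: bidirectional, DMSO baseline.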

Test [19] has as its target Retinoic acid receptor alpha (Homo sapiens) (UniProt P10276). As to the kind of experiment: ATG_DR5_RAR_CIS: Attagene CIS-FACTORIAL HepG2 Assay for human Retinoic Acid Receptor Alpha (RARE), DR5 submotif (AID 2282934). As to conditions: HepG2 Attagene cis-factorial RARE DR5 reporter, mRNA; actives raise or lower the signal. In a few lines: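 HepG2, transient cis-reporter transfection, 24 h exposure. mRNA readout: RT-PCR, FAM label, HpaI cut, capillary electrophoresis. DMSO baseline, gain/loss fitting.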

Test [20] is described as follows: ATG_GATA_CIS: Attagene CIS-FACTORIAL HepG2 Assay for human GATA Binding Protein (AID 2282944). As to conditions: HepG2 GATA cis-element reporter, Attagene multiplex mRNA; actives raise or lower the signal. Put shortly: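 Cells: HepG2, transiently transfected with cis-regulated reporter transcription units. Exposure: 24 h. Detection: RT-PCR plus capillary electrophoresis of FAM-labeled fragments. Analysis: bidirectional, DMSO as baseline.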

As usually defined, the AC50 is the midpoint of the concentration-response curve, whichever way the signal moves.

Chain of Hepatocyte nuclear factor 3-beta (Homo sapiens) (Q9Y261 whole entry, looked up): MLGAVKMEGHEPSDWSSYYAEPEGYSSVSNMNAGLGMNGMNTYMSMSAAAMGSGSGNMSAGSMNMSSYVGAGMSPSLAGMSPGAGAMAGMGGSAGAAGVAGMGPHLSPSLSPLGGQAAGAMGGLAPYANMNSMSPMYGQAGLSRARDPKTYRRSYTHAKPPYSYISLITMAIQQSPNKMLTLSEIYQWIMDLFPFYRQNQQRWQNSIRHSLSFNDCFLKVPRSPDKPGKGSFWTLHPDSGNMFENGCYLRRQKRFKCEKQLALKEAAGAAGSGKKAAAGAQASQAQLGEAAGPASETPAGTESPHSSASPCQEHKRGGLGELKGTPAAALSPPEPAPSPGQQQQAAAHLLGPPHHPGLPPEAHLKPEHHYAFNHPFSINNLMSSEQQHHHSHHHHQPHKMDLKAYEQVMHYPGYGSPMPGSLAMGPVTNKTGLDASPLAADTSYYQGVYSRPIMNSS
Chain of Transcription factor E2F1 (Homo sapiens) (Q01094 whole entry, looked up): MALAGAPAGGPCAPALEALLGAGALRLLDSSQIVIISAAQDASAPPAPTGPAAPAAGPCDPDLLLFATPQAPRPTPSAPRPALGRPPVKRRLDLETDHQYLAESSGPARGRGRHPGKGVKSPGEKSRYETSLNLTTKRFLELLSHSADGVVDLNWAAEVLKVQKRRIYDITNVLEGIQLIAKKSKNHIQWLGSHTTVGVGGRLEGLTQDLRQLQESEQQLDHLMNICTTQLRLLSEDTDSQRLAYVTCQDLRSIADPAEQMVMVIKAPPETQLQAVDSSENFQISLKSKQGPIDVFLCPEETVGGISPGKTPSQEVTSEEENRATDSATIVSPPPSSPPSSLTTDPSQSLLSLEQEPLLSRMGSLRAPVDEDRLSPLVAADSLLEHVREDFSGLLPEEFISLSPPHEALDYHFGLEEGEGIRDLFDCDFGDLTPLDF
Chain of CCAAT/enhancer-binding protein beta (Homo sapiens) (P17676 whole entry, looked up): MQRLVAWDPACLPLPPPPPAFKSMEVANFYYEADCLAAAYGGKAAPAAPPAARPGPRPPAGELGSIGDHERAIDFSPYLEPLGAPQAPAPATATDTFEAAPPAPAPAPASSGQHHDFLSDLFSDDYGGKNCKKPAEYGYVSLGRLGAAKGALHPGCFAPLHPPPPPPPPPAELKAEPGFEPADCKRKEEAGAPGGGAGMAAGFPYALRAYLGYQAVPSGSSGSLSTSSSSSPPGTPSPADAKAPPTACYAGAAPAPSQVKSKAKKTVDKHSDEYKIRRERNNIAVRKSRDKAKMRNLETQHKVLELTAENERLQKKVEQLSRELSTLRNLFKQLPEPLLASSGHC
Chain of Aryl hydrocarbon receptor (Homo sapiens) (P35869 whole entry, looked up): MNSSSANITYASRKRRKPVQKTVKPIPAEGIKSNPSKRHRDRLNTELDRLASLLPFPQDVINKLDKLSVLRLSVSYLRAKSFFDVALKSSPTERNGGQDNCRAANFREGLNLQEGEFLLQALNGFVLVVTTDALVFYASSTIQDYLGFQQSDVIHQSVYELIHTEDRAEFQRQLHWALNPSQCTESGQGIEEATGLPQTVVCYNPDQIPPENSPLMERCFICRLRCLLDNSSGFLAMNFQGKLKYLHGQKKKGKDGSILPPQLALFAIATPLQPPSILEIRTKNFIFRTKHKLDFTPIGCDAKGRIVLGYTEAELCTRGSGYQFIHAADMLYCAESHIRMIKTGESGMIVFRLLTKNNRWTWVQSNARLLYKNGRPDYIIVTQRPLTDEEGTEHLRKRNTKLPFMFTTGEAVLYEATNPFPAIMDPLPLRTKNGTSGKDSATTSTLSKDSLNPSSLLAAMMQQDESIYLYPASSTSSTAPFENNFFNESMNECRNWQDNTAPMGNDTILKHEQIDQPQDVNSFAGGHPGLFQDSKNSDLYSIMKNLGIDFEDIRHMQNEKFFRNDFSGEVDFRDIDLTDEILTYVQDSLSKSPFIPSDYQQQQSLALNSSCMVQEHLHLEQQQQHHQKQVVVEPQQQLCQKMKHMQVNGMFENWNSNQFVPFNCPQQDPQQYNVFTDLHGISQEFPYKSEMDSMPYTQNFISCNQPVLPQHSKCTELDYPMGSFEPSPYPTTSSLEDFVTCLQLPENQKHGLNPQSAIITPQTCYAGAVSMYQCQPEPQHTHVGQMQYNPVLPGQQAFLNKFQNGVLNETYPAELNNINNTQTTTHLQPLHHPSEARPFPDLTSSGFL
Chain of Retinoic acid receptor alpha (Homo sapiens) (P10276 whole entry, looked up): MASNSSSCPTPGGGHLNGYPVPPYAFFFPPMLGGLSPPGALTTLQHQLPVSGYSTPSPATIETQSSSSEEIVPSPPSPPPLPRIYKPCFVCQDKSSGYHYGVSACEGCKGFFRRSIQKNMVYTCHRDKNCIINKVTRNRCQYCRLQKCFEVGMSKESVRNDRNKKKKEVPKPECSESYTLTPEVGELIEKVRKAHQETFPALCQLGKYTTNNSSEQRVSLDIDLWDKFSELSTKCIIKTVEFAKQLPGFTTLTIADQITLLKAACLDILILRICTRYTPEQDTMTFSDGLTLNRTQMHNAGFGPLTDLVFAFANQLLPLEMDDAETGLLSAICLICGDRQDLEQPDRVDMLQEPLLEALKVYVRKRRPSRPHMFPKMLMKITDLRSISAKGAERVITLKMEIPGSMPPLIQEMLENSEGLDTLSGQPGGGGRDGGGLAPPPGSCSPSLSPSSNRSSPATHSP

Take `OCCOCCOCCO`: the result in [1], in test [2], in test [3], in test [4], in test [5] and in test [6] was inactive. The outcome in test [7], in test [8], in test [9], in [10], in [11] and in test [12] was inactive. Besides, the compound was called inactive in [13], in test [14], in test [15], in test [16] and in [17].
Regarding `c1ccc(C(O[C@@H]2CCCN(CCc3ccc4c(c3)OCO4)C2)c2ccccc2)cc1`, the compound was classed as inactive in test [1], in test [2], in test [6], in test [8], in test [9] and in test [10]. In addition, the outcome in [12], in test [14], in test [15], in test [16] and in test [17] was inactive. In addition, the AC50 in [3] was 50.8 µM (active); in test [4] it was 47.4 µM (active); in [18], 18.1 µM (active); in test [5], 52.1 µM (active); in [11], 33 µM (active); in test [13], 13.8 µM (active).
For the compound `Cc1ncc([C@@H](CCCCCCc2ccc3c(n2)NCCC3)CC(=O)O)cn1`, the outcome in test [1], in test [2], in test [3], in [4], in test [18] and in test [6] was inactive. In addition, the result in [8], in [9], in test [10], in test [11], in test [12] and in test [13] was inactive. Besides, the call in test [14], in test [15], in test [16] and in test [17] was inactive. Also, the AC50 in test [5] was 0.0172 µM (active).
For `CCCCCCCC/C=C\CCCCCCCC(=O)OC[C@@H](O)[C@H]1OC[C@H](O)[C@H]1O`, the call in test [1], in [2], in [3], in test [4], in [5] and in [6] was inactive. The compound was classed as inactive in test [19], in [8], in test [9], in [10], in test [11] and in test [12]. Further, the compound was classed as inactive in test [13], in [14], in test [15], in [16], in [20] and in test [17].
Take `CCCC(CCC)C(=O)O`: the call in test [1], in test [2], in test [3], in [18], in test [5] and in test [6] was inactive. In addition, the outcome in test [9], in test [10], in test [11], in test [12], in [13] and in [14] was inactive. For the same compound, the outcome in test [16], in test [20] and in test [17] was inactive.
As for `Cn1cc[nH]c1=S`, the outcome in test [1], in test [2], in test [3], in test [18], in test [5] and in test [6] was inactive. The result in test [19], in test [9], in test [10], in [11], in test [12] and in test [13] was inactive. Also, the compound was classed as inactive in [14], in [16] and in test [17].
As to `CCCCCCCCCC`, the compound was classed as inactive in test [1], in test [2], in test [3], in test [4], in test [18] and in test [5]. The result in test [6], in test [9], in [10], in test [11], in [12] and in [13] was inactive. Further, the compound was called inactive in test [14], in [15], in test [16] and in test [17].
As to `CCCCCCCCCCCCCCCCOS(=O)(=O)O`, the call in [1], in [2], in [3], in [18], in [6] and in test [8] was inactive. The result in test [10], in [11], in test [12], in test [13], in [14] and in [15] was inactive. The compound was called inactive in [16], in [20] and in test [17]. Further, the AC50 is 24.5 µM (active) in [4], 28.5 µM (active) in test [5] and 25.8 µM (active) in test [9].
